Source: PubChem BioAssay (The Scripps Research Institute Molecular Screening Center)
In the library only some 3.4% were active in any assay of this set; here they are far more common.
MITF inh: MITF inhibitors, primary screen, biochemical, AlphaScreen, human. Microphthalmia-associated transcription factor (Homo sapiens), O75030. AlphaScreen MITF homodimerization, bead proximity signal. inhibition, % at 2.6 µM. 650,000 compounds, 0.91% hits. AID 1259374, 2018; in the data active = inhibition above about 50%;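 note: 0% = vehicle wells with protein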
FBW7 act: FBW7 E3 ligase activators, primary screen, biochemical, AlphaScreen, human | AID 1259310, 2017 | F-box/WD repeat-containing protein 7 (Homo sapiens), Q969H0 | 650,000 compounds, 0.13% hits | AlphaScreen FBW7–phospho-cyclin E peptide binding, activator screen | normalized activity (activation), % at 26.1 µM; in the data active = normalized activity above about 1.9%;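 note: purified mutant Fbw7 with reduced substrate affinity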
Target sequence (Q969H0 whole entry, looked up): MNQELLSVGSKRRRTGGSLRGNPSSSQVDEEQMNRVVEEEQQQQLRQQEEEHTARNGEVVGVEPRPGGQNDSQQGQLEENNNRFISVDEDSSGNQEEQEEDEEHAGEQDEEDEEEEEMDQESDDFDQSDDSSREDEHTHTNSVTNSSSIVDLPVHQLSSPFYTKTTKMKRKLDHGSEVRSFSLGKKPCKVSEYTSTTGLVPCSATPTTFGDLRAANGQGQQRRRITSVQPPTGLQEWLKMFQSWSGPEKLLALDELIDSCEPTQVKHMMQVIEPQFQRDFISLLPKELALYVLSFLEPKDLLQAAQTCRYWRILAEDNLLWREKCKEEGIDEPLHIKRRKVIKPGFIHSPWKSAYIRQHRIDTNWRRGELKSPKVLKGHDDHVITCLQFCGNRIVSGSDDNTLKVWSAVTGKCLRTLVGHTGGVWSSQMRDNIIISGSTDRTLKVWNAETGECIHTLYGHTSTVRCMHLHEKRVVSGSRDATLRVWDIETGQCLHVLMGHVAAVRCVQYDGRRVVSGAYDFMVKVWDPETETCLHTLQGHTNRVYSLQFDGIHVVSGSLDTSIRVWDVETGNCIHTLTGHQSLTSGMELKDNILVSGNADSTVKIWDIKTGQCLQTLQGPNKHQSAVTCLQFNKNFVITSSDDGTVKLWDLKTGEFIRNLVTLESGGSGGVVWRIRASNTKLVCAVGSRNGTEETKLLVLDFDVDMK
TEAD-YAP inh: TEAD-YAP interaction inhibition, primary screen, TEAD-YAP interaction inhibitor project, luminescence, HEK-TIYL cells | TEAD-Gal4/YAP UAS-luciferase luminescence | inhibition, % at 9.12 µM | 640,000 compounds, 1.4% hits | AID 1259422, 2018; in the data active = inhibition above about 32%;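 note: 0% = median of test compound wells and 100% = reference inhibitor wells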
GPR151 ag: activators of human GPR151, primary screen, cell-based, PathHunter beta-arrestin, luminescence. 650,000 compounds, 1% hits. activation, % at 11.2 µM. G-protein coupled receptor 151 (Homo sapiens), Q8TDV0. PathHunter beta-arrestin GPR151 cells; in the data active = activation above about 4.9%;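 note: 0% = median of compound wells and 100% = cells with positive control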
MITF confirm: MITF inhibitors, retest of hits, confirmation, biochemical, AlphaScreen, triplicate | inhibition, % at 2.6 µM | AlphaScreen MITF homodimerization, biotin/His-MITF beads | shares compounds with MITF inh | 4,700 compounds, 16% hits;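 active = inhibition above a cutoff derived from the DMSO control wells, cut at about 28% in these data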;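 note: 0% = MITF dimer wells with DMSO only; inhibitors lower the bead chemiluminescence by keeping MITF from dimerizing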
AS interf DR: AlphaScreen optical interference compounds, dose response, counter-screen, biochemical, HTS | 480 compounds, 6% hits | IC50, µM | AID 1259373, 2018 | shares compounds with MITF inh | AlphaScreen optical interference counterscreen, cell-free; call rule not given here
AlphaScreen intf2: AlphaScreen optical interference compounds, counter-screen for MITF inhibitor project, biochemical, triplicate; 4,700 compounds, 7.6% hits; LysRS AlphaScreen counterscreen, signal interference; inhibition, % at 2.6 µM; AID 1259376, 2018; shares compounds with MITF inh;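 active = inhibition above a cutoff derived from the DMSO control wells, cut at about 30% in these data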
* marks the source's active call; other numbers are inactive results; x = no result given; ! = not confirmed by another sample.

SMILES	MITF inh	FBW7 act	TEAD-YAP inh	GPR151 ag	MITF confirm	AlphaScreen intf2	others
CCc1ccc(C(=O)NC(C(=O)NCC2CCCO2)C(C)C)cc1 (stereo not drawn)	67*	1	1	1	10	7
Cc1ccoc1C(=O)NCc1occc1C(=O)O	57*	0	15	-1	10	7
Cc1ccc(N=Cc2cccc(O)c2O)cc1F	-1	0	5	-1	x	x
Nc1n[nH]c(CC(=O)N(Cc2ccccc2)C2(C(=O)Nc3ccccc3)CCCCC2)n1	70*	0	-2	0	109*	101*
Fc1ccc(-c2cc(N3CCC4(CC3)OCCO4)nc(-c3ccccn3)n2)cc1	9	0	15	-1	x	x
CC1(C)CC(=O)C2=C(C1)NC(=O)CC2c1ccc(Cl)cc1Cl (stereo not drawn)	5	0	5	0	x	x
CCOc1ccc(CN2CCN(S(=O)(=O)c3ccc(OC)cc3)CC2)cc1	57*	0	8	-1	-4	-1
O=C1N[C@@H](Cc2c[nH]c3ccccc23)C(=O)N2CCN(C(=O)NC3CCCCC3)C[C@H]12	76*	0	12	-2	72*	-9	AS interf DR=>6.5
CC(C)N1CCN(C(=O)c2ccco2)CC1	51*	0	3	0	2	1
O=C(O)c1cccc(-n2cccc2/C=C2/NC(=O)N(c3ccc(Cl)cc3)C2=O)c1	61*	0	-8	0	36*	10	AS interf DR=>6.5
O=C(Nc1nc(-c2cc([N+](=O)[O-])cs2)cs1)c1ccc([N+](=O)[O-])s1	20	0	10	-2	x	x
CN1CCCN(Cc2coc3c(Cl)cc(Cl)cc3c2=O)CC1	55*	0	-9	0	-11	-3
Cc1ccc(C(=O)[C@@H]2[C@@H](c3ccsc3)C(C#N)(C#N)[C@H]3C=Cc4ccccc4N23)cc1	-4	0	6	-1	x	x
CCOCCCNC(=O)CCCOc1ccc(Cl)cc1Cl	-5	0	0	0	x	x
CSc1ccc(/C=N/NC(=O)c2nnn(-c3nonc3N)c2C)cc1	9	0	0	0	x	x
CN1CCN(CCOCCOc2c(Cl)cc(Cl)cc2Cl)CC1	44	0	10	-1	x	x
O=C(NCCO)C1CCN(c2ccc(Nc3ccc(C(F)(F)F)cc3)nn2)CC1	-1	0	-1	3	x	x
O=S(=O)(c1ccc2ccccc2c1)N1CCN(Cc2ccncc2)CC1	79*	0	1	1	11	0
COCc1cc(=O)[nH]c(Nc2nc3ccccc3o2)n1	65*	-1	0	-1	75*	101*
CCOC(=O)C1CCC(CN(Cc2c(Cl)cccc2Cl)S(=O)(=O)c2ccc(C(C)(C)C)cc2)CC1 (stereo not drawn)	-11	0	-7	0	x	x
CC1CN(Cc2ccccc2Br)CC(C)O1 (stereo not drawn)	67*	0	0	-1	1	4
O=C(Nc1ccccc1CO)c1cccc(I)c1	-5	0	-20	-2	x	x
Cc1cc(C)cc(N=C2NC(=O)/C(=C/c3ccc(OCc4ccc(Br)cc4)c(Br)c3)S2)c1	-1	0	-12	0	x	x
COc1ccc(/C=C2\SC(=Nc3ccc(O)cc3)NC2=O)cc1	-16	0	8	1	x	x
CSc1nc(NN)c2c3c(sc2n1)CN(C)CC3	74*	0	-4	0	7	15
SMILES	MITF inh	FBW7 act	TEAD-YAP inh	GPR151 ag	MITF confirm	AlphaScreen intf2	others
O=C(C1CCC(Nc2nccc(-c3ccc4nc(C5CC5)[nH]c(=O)c4c3)n2)CC1)N1CCCC1 (stereo not drawn)	59*!	2.6*!	-17	0	63*	-10	AS interf DR=>6.5
O=[N+]([O-])c1ccccc1CN1CCN(C2CCCCC2)CC1	64*	0	-5	1	0	0
COc1ccccc1/C=N/NC(=O)c1ccc(NC(=O)c2ccc(F)cc2)cc1	21	0	0	1	x	x
COc1cc(CN2CCN(c3ccccn3)CC2)cc(Br)c1O	42	0	6	-1	x	x
Cn1/c(=N/NC(=O)c2ccccc2I)sc2ccccc21	12	0	-32	0	x	x
Cc1cc(C)n(/N=C/c2ccccc2OCc2ccccc2)c(=O)c1C#N	14	0	-8	0	x	x
Cc1ccc(C(=O)/C=C/c2ccc(Br)o2)o1	67*	-1	-8	-1	21	-1
c1ccc(CN2CCN(C3CCCC3)CC2)nc1	74*	0	-9	-1	11	10
N#CCCn1ncc2c1/C(=C/c1ccccc1)CC2	14	0	3	3	x	x
Clc1ccccc1N1CCN(Cc2ccco2)CC1	2	0	0	0	x	x
Cc1cnc(N2CCN[C@@H](Cc3ccccc3)C2)nc1Oc1ccc(-n2ccnc2)cc1	x	x	x	4	x	x
CN1CC[C@H](Oc2cc(-c3cn[nH]c3)ccc2NC(=O)OCc2ccccc2)C1	53*	1	9	-1	57*	-5	AS interf DR=>6.5
CCc1ccc(-n2c(=S)sc3c(=O)n(-c4ccccc4C)c(SCC(=O)N(CC)CC)nc32)cc1	0	0	-9	0	x	x
CC1CCCC(N2CCN(C(=O)c3cccs3)CC2)C1 (stereo not drawn)	53*	1	3	0	-6	-2
O=C(NCC1CCC2(CCN(Cc3cnc(-c4ccccc4)s3)CC2)O1)c1cccnc1 (stereo not drawn)	70*	0	26	0	-4	-8
O=c1cc(/C=C/c2ccc(O)cc2)nc2nn[nH]n12	57*	-1	1	-2	39*	-2	AS interf DR=>6.5
CN1CCN(C2CCN(C(=O)c3ccc(-c4ccccc4)cc3)CC2)CC1	69*	0	-4	0	-1	0
O=C(NCc1ccccc1)C1CC12CCN(C(=O)CCCc1cccs1)CC2 (stereo not drawn)	62*	0	-33	1	1	7
Cc1c(C)n2c3c(=O)n(Cc4ccccc4)c(=O)n(C)c3nc2n1Cc1ccccc1	-7	1	-3	0	x	x
CCN1C(=O)C2(/C(=C(\O)c3ccc(C)cc3)C(=O)C(=O)N2CCCOC)c2ccccc21 (stereo not drawn)	-7	0	8	2	x	x
c1coc(CNCCOc2ccc3ccccc3c2)c1	87*	0	-10	-1	16	26
CCCN1CCC(NCCc2ccc(Cl)cc2)CC1	51*	0	5	0	0	1
N#CC1=C(N)n2c(s/c(=C\c3ccco3)c2=O)=C(C#N)C1c1ccco1 (stereo not drawn)	56*	-1	11	0	42*	5	AS interf DR=>6.5
